About 13,000 (27%) of roughly 48,000 compounds showed an effect of 50% or more. The list shows a part of the results.
system: Wolbachia pipientis; test: Anti-Wolbachia Cell-Based Screen; type: functional; set-up: scale not given: in the data most compounds retested in dose-response had high values; details: 5 µM

Structure (SMILES)	Percent Effect
CN(Cc1nnnn1C1CC1)c1cccc2ccccc12	-12.9%
COCC(NC(=O)c1cnn(C)c1)c1cccc(C(F)(F)F)c1 (stereo unspecified)	-8.704%
CN1CCC2(Cc3ccccc3CN(C(=O)c3ccc(Cl)cc3)C2)C1 (stereo unspecified)	111.1%
Cc1oc(C(=O)O)cc1S(=O)(=O)Nc1cc(Cl)ccc1F	4.903%
CN(C)S(=O)(=O)N1CC[C@H]2OCC[C@@]2(COc2cccnc2)C1.O=C(O)C(F)(F)F	7.883%
CCN(CC)C(=O)Cn1nc(C(C)C)c2cnn(C(C)(C)C)c2c1=O	8.022%
Cc1nc(CN(C)C(=O)c2cccc(CC3CCNCC3)c2)no1	-18.2%
Fc1ccccc1Cc1noc(CN2CCCC(CN3CCCC3)C2)n1 (stereo unspecified)	-1.357%
CN(C)CCNC(=O)C1Cc2nc(-c3ccccc3)sc2N1CC1CC1.O=C(O)C(F)(F)F (stereo unspecified)	101.2%
Cc1cnn(CC2CN(CCS(=O)(=O)C(F)(F)F)CCO2)c1 (stereo unspecified)	-38.13%
CNC(=O)NCC1CCC2(CCN(C(=O)c3ccccc3)CC2)CO1 (stereo unspecified)	108.3%
O=S1(=O)CCC(n2nc(Cc3cccs3)nc2-c2cnccn2)C1 (stereo unspecified)	-137.3%
Cc1ncsc1CCN(C)C(=O)CN1C(=O)OC[C@@H]1c1ccccc1	-3.352%
O=C(Nc1ccc(F)cc1)C1CCc2ccccc2N1 (stereo unspecified)	3.241%
CC[C@H](C)Nc1nccc(-c2cnc3sccn3c2=O)n1	96.29%
COc1cnc(N2CCCN(Cc3ccc(F)cc3)CC2)nc1	0.06599%
O=C(O)C(c1ccc(Cl)c(F)c1)N1CCN(Cc2ccccn2)CC1 (stereo unspecified)	0.4357%
O=C(c1ccc[nH]1)N1Cc2nccn2CC(Cn2ncccc2=O)C1 (stereo unspecified)	107.9%
Cc1cc(F)c(S(=O)(=O)NCc2ccnc(N(C)C)n2)cc1F	-5.146%
CC(C)CS(=O)(=O)N1C[C@H]2C[C@H](C(=O)NCc3ccccc3)[C@@H](C1)O2	6.255%
Cc1ccc(CNC2(Cc3cc(-c4ccc(F)cc4)on3)COC2)o1	-24.42%
O=C(NCC1CCOC1)c1cc(-c2ccccc2Cl)[nH]n1 (stereo unspecified)	-16.18%
COCCO[C@H]1CCN(Cc2cccs2)[C@H]1Cc1cccnc1.O=C(O)C(F)(F)F.O=C(O)C(F)(F)F	-0.3476%
Fc1ccc(CN2CCOC[C@H](Oc3cccnc3)C2)cc1	4.64%
O=C(NCCc1ccncc1)c1cccnc1OCC(F)(F)F	113.2%
CC(OCc1ccccc1)C(=O)NC1CCN(CC(N)=O)CC1 (stereo unspecified)	-2.8%

Structure (SMILES)	Percent Effect
Cc1c(C(C)NC2CCCC2)cnn1-c1ccc(F)cc1F (stereo unspecified)	1.139%
O=C(CN1CCCNC1=O)Nc1ccccc1SC(F)(F)F	20.21%
Cc1cccc(NS(=O)(=O)c2cc(C(=O)O)oc2C)c1Cl	-7.287%
CC(C)c1nnc2ccc(N3CCC(C(N)=O)CC3)nn12	13.6%
CCC(C)N(Cc1sccc1C)C(=O)c1ccc2cccnc2n1 (stereo unspecified)	114.4%
O=C(CNc1cc(F)ccc1OC(F)F)NCC(F)(F)F	-13.2%
O=C(CN1CCc2ccccc21)Nc1ccc(OC(F)F)cc1	-23.08%
O=C(c1nnn(-c2ccccc2Cl)c1-c1ccccn1)N1CCSCC1	5.989%
Cc1nc(NCCN2CCCC2=O)cc(C2CN(C(C)C)CCO2)n1 (stereo unspecified)	108.1%
CC(C)c1nc(C2CCCN(C(=O)c3ccc4c(c3)OCO4)C2)no1 (stereo unspecified)	127.5%
Cc1nc(-c2nnc[nH]2)sc1C(=O)N(Cc1cccnc1)C1CC1	1.946%
Cc1cnn(C2CN(CC(=O)Nc3cccnc3)C2)c1	-2.546%
CCOC(=O)CN1CCC(NC(=O)OC(C)(C)C)CC1	-0.4465%
CC(C)=CCN1C[C@H]2CC[C@@H]1CN(C(=O)Cn1c(C)cc(C)nc1=O)C2	-7.163%
Cc1ccc(C(=O)NC2CCCN(CC(N)=O)C2)c(=O)[nH]1 (stereo unspecified)	108.8%
CCn1cnnc1CNC(=O)N1CCOCC1	-3.836%
CNC(=O)[C@@H]1C[C@@H](N)CN1c1nnc(-c2ccccc2)s1	-7.13%
Cc1nc(-c2ccoc2)n(CC(=O)NCC(C)C)c1C	121.2%
CCc1nnc2n1CC(CNCc1nc(-c3ccsc3)no1)CC2 (stereo unspecified)	-16.4%
NC(=O)NC(=O)CCN1CCN(CC2CC2)c2ccccc21	-1.129%
COCC(NC(=O)c1ccc(O)nc1)c1ccc(C)o1 (stereo unspecified)	3.678%
OC(CNC1CCOCC1)c1cccc(OCc2ccccc2)c1 (stereo unspecified)	100.2%
CCS(=O)(=O)N1CCn2cc(CN(C)Cc3ccco3)nc2C1	-9.31%
CCc1ncncc1C(=O)NCCNS(=O)(=O)c1ccccc1	12.25%
CC(C)CN(Cc1ccc(C(F)(F)F)nc1)Cc1cnn(C)c1	-7.949%
Cn1cc(C2CCCN2CCCc2nc(-c3cccs3)no2)cn1 (stereo unspecified)	7.461%

Structure (SMILES)	Percent Effect
CC[C@H]1CN(S(C)(=O)=O)CC[C@H]1CC(=O)NCCOC	0.9239%
CN(CCO)C[C@@H]1CN(C(=O)c2c(F)cccc2Cl)C[C@@H]1CO	-7.74%
CC(=O)Nc1nc(C2CCN(C(C)C)CC2)cs1	119.6%
CSCc1noc(CN2CCC3(CC2)CC(=O)N(CC=C(C)C)C3)n1	10.72%
CCOc1ccc(C(=O)CCC(=O)NCc2csc(N)n2)cc1C	5.175%
CC(=O)NCCNC(=O)c1cnc(C(C)(C)C)s1	109.1%
O=C(O)CSc1nnc(-c2ccn[nH]2)n1-c1ccccc1Cl	-20.89%
Cc1nc(CN2CCOC3(CCCN(c4nccs4)C3)C2)cs1 (stereo unspecified)	-8.721%
Cc1ccsc1C(=O)N1CCCC(c2[nH]ncc2S(C)(=O)=O)C1 (stereo unspecified)	116.3%
CC(C)c1nccn1C1CCCN(C(=O)c2ccc3c(c2)COC3)C1 (stereo unspecified)	-6.912%
CCn1cnnc1CNC(=O)N1CCC(Cc2cccnc2)CC1	3.678%
O=C(O)C(F)(F)F.O=C(O)C(F)(F)F.c1c(CN2CCCC2)nc2n1CCN(CC1CC1)C2	-6.407%
CCCc1nc(CNc2cccc(C(=O)N3CCCC(O)C3)c2)no1 (stereo unspecified)	1.271%
COc1ccc(N(c2ccccc2)c2ccc(C(=O)O)s2)cc1	119.4%
COc1ncc(-c2ccc(C(N)=O)cc2)c(OC)n1	99.76%
CN(Cc1cccc(F)c1)C(=O)CN1CCCC1CCc1ccccc1 (stereo unspecified)	-6.226%
Cc1cnn(CC2CCCN2Cc2nnc(C3CC3)n2C)c1 (stereo unspecified)	103.3%
COCc1ncc(CN(Cc2ccncc2)Cc2ccc(C)s2)cn1	12.8%
COc1cc2c(nn1)CCN(Cc1noc(CC(C)C)n1)C2	-12.11%
CC(C)C(O)CCNC(=O)Nc1cc(F)ccc1-n1cccn1 (stereo unspecified)	-1.867%
CC(NC(=O)Cn1cc(C(N)=O)c(-c2ccccc2)n1)C1CC1 (stereo unspecified)	6.248%
COc1ccc(C)cc1S(=O)(=O)NCCC(O)c1ccccc1 (stereo unspecified)	-7.148%
CNC(=O)[C@@H]1C[C@@H](NC(=O)CSc2ccccc2)CN1C1CCOCC1	0.9976%
Cn1cc(CN2CCC3(CC2)CN(c2cccnc2)C(=O)CO3)cn1	89.07%
O=C1NCCCCC1Sc1ccccc1F (stereo unspecified)	86.32%
O=C(Nc1ccccc1)C1CN(C(=O)c2cccs2)CC12CCOCC2 (stereo unspecified)	-0.3117%

Structure (SMILES)	Percent Effect
C[C@H](CCO)NS(=O)(=O)c1ccc(Br)cn1	0.586%
Cc1cccc(S(=O)(=O)N2CSCC2C(=O)NC(C)(C)C)c1 (stereo unspecified)	-10.25%
CCN(c1ccc(C(=O)N2CCCC2)cc1)S(=O)(=O)CC	-7.72%
CCc1cc(N2CCC(NCc3ccc(C)o3)CC2)ncn1	91.75%
Cc1ncc(CNC(=O)CCc2c(C)noc2C)c(C2CCCN2C)n1 (stereo unspecified)	116.8%
CC(C)NC(=O)CC1COC2(CCN(Cc3ccsc3)CC2)C1.O=C(O)C(F)(F)F (stereo unspecified)	89.57%
Cc1cc(C)nc(C2CCCN2C(=O)c2cnco2)n1 (stereo unspecified)	140.7%
Cc1cc(NC(=O)NCC2CCOC2)no1 (stereo unspecified)	-3.66%
c1cc(CNCc2ccnc(N3CCCC3)c2)c2c(c1)OCCCO2	-11.45%
CCN1CCN(S(=O)(=O)c2cnc(NC(C)=O)s2)CC1	-4.735%
COc1cccc(S(=O)(=O)N2C[C@H](OC)[C@]3(CCCO3)C2)c1	151.5%
Cc1cc(O)cc2c(=O)oc(CC(C)O)cc12 (stereo unspecified)	-7.016%
CC(C)=CCN1Cc2nnc(C3CCOCC3)n2C(Cc2c[nH]cn2)C1 (stereo unspecified)	-4.476%
COc1ccc([C@@H]2CN(Cc3cccnc3N)C[C@H]2N(C)C)cc1	89.74%
O=C(O)C(F)(F)F.OCCOCc1n[nH]c2c1CN(Cc1ccco1)C2	3.715%
COc1cc(N2CCC(c3nccn3Cc3cccnc3)CC2)ncn1	2.829%
N#Cc1ccnc(N2CCN(C(=O)c3ccc4c(c3)CCO4)CC2)c1	2.896%
CS(=O)(=O)Nc1ccc(CNC(=O)CN2CCc3ccccc32)cc1	8.101%
CSCC[C@H](NC(C)=O)C(=O)N(C)Cc1ccc(-n2cccn2)cc1	-22.5%
Cc1ccc(CC(=O)NC(C)C(=O)N2CCS(=O)(=O)CC2)cc1 (stereo unspecified)	-13.94%
CC(C)c1ocnc1C(=O)NC(c1nnc2n1CCNCC2)C(C)C (stereo unspecified)	15.04%
Cc1ccc(Cn2ccc(NS(C)(=O)=O)n2)cc1	-11.54%
CCOCCOc1ccc(S(=O)(=O)N2CCc3c(nc[nH]c3=O)C2)cc1	99.77%

From ChEMBL document CHEMBL3988442, “University of Dundee, Small-Polar-MMV Screening Library” (2021)
